Experimental data taken from PubChem BioAssay (NCI).
Where “and” joins values, the source holds several entries; their conditions need not be identical. Equal entries are not always repeated. This is part of a sample that, as a whole, favours compounds with a hit. Of some 83,000 tested, about 20% had one in any assay.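 Assay: single dose, 48 h. Readout: percent growth (0 = no net growth; negative = cell death). Active: <10.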 Values without a mark were called inactive. Calls of active or inactive are those of the source.

system: OVCAR-5 ovarian; test: NCI-60 one-dose screen, 48 h (100 = growth as untreated, 0 = no growth, -100 = all killed); conditions: 10 µM unless noted

Compound | growth
N#CSCc1ccc(CSC#N)c(Cl)c1 | 96.7%
CN1c2ccccc2C(C)(C)C12C=Cc1cc(O)ccc1O2 (stereo not drawn) | 82.5%
CN(Cc1cnc2nc(N)nc(N)c2n1)c1ccc(C(=O)NC(CCC(=O)O)C(=O)O)cc1 (stereo not drawn) | 44.9%
CCOc1ccc(-c2nc3ccc(-c4nc5ccc(N6CCN(C)CC6)cc5[nH]4)cc3[nH]2)cc1 | -45.8% (active)
CNc1ccc(N)cc1 | 106%
CC(=O)Nc1cccc2cc(O)ccc12 | 94.7% and 93.2% and 113%
CC1OC(OC2C(OC3CCC4(C)C(CCC5(C)C4CC=C4C6CC(C)(C)CCC6(CO)C(O)CC45C)C3(C)C)OC(C(=O)O)C(OC3OC(COC4OC(CO)C(O)C(O)C4O)C(O)C(O)C3O)C2O)C(O)C(O)C1O (stereo not drawn) | -64% (active)
CCCCCCC(C)c1ccccc1O (stereo not drawn) (tested in a mixture with another compound) | 104%
CC1(C)CC([P+](c2ccccc2)(c2ccccc2)c2ccccc2)=NN1 | 67.7%
CN(C)c1ccc(N=Nc2cccc3ccccc23)cc1 | 107%
CN(C)c1ccc(C(=C2C=CC(=[N+](C)C)C=C2)c2ccc(N(C)C)cc2)cc1 (tested in a mixture with another compound) | -66.9% (active)
CC1OC2CC(=O)OC2C2=C1C(=O)c1c(O)cccc1C2=O (stereo not drawn) | -75.2% (active)
O=C1c2ccccc2C(=O)c2sc(Nc3ccc(Cl)cc3)nc21 | -62.5% (active)
